Source: PubChem BioAssay AID1956 (SRMLSC, 2009)
The campaign covered roughly 220,000 compounds. About 10 (0.005%) were called active. No stated cut-off is given here; in the data, active means maximum fold increase above about 1.5; inconclusive means no clear call, values can overlap the other calls; inactive means below that; tested in PC3 cells. The list is a sample of the results.

test: enhancers of HSV replication in host cells, fold increase, host cell viability (AID 1956); conditions: HSV replication augmentation in cells; fold increase: measured here: primary screen fold increase 10 uM, at 10 µM, stronger effect = higher value; maximum fold increase: at 0.098 µM, stronger effect = higher value; viability: measured here: host cell viability series, at 25 µM, stronger effect = lower value

Structure (SMILES)	fold increase	outcome
CC(C)n1c(=S)[nH]c2cc(C(F)(F)F)ccc21	1.02	inactive
COc1cccc(Nc2nnc(SCC(=O)N3CC(=O)Nc4ccccc43)s2)c1	1	inactive
CCc1nnc(SCc2cccc(F)c2)nc1CC	1.19	inactive
CC1(C)CC[C@]2(C(=O)O)CC[C@]3(C)C(=CCC4[C@@]5(C)CC[C@H](O)C(C)(C)C5[C@H](O)C[C@]43C)[C@@H]2C1 (stereo partly specified)	0.82	inactive
COC(C[C@@H](O)C[C@@H](O)[C@H](C)OCc1ccccc1)OC	1.01	inactive
COC(=O)c1cc(=O)n(-c2c(Cl)cc(C(F)(F)F)cc2Cl)[nH]1	0.98	inactive
S=c1[nH]nc(-c2cc(-c3ccccc3)n[nH]2)n1/N=C/c1c2ccccc2cc2ccccc12	0.83	inactive
Cc1cc(C)nc(NC(=O)/C=C/c2ccc(Cl)cc2)n1	0.99	inactive
S=C(NNC(=S)NC1CC2C=CC1C2)NC1CC2C=CC1C2 (stereo unspecified)	0.93	inactive
CCCCN1C(N)=NC[C@@H]1CC1CCCCC1	0.8	inactive
C=CCC1(C(=O)N(C)Cc2ccccc2)CCN(C(=O)OC(C)(C)C)CC1	0.96	inactive
NC(=O)C1=C[C@@H](c2csc3ccccc23)C[C@@H](OCc2ccc(CO)cc2)O1	0.78	inactive
COC(C[C@H](O)CC(=O)[C@@H](C)OCc1ccccc1)OC	0.76	inactive
CCCOc1ccc(Cl)cc1Nc1nc(NCCO)nc(N2CCCC2)n1	0.59	inactive
CC1(c2nnc(-c3ccncc3)o2)CC(c2cccnc2)=NO1 (stereo unspecified)	0.69	inactive
Cc1cc(Cl)ccc1NNC(=O)c1snnc1C	1.06	inactive
CCC1(CC)C(=O)C2=C3C1[C@H](C(=O)OC)C=C(C(=O)OC)C[C@H]3[C@H]1C(=O)N(Cc3ccccc3)C(=O)[C@H]1[C@H]2C (stereo partly specified)	0.96	inactive
CCC(C)N1C(=S)SC(C)(C)C1N(O)C(=O)NC1CCCCC1 (stereo unspecified)	0.99	inactive
NC(=O)CC(NC(=O)Cc1cccc2ccccc12)c1ccc(NCc2cc(F)ccc2F)c([N+](=O)[O-])c1 (stereo unspecified)	0.77	inactive
CC1(C)C=Cc2c(ccc3c2OC[C@@H](c2ccc(O)cc2O)C3)O1	0.67	inactive
Nc1nc(O)c(CC(=O)O)s1	1.21	inactive
Clc1ccc2nc(-c3ccccc3)nc(C(Cl)Cl)c2c1	0.64	inactive
CCCCN1C(N)=NC[C@@H]1Cc1ccccc1	0.87	inactive
Cc1nnc(SC(C(=O)c2ccccc2)c2ccccc2)[nH]c1=O (stereo unspecified)	0.88	inactive
CN1CCc2nc(SC(C(=O)O)c3ccccc3)c(C#N)c(-c3cccs3)c2C1 (stereo unspecified)	0.99	inactive
C/C(=N\Nc1cccc(C(=O)O)c1)c1ccc2c(c1)Nc1ccccc1S2	1.22	inactive
O=C(NCc1ccccc1)c1onc(CSc2ccncc2)c1C(=O)NCc1ccccc1	0.71	inactive

Structure (SMILES)	fold increase	outcome
O=C(N/N=C\c1cc(Br)c(Br)o1)C1COc2ccccc2O1 (stereo unspecified)	1.28	inactive
CC(C)c1cc(CN2CCOCC2)cc(C(C)C)c1O	1.06	inactive
CC(C)=CCc1c(O)c(CC=C(C)C)c2occ(-c3ccc(O)cc3)c(=O)c2c1O	0.74	inactive
CN(C)CCCN(Cc1cc2cc3c(cc2[nH]c1=O)OCCO3)C(=O)NC1CCCCC1	0.89	inactive
C/C(CC(C)C)=N\Oc1nc(C)cc(C)n1	0.9	inactive
COc1ccc(Nc2cc(=O)n(-c3ccccc3)c3c2c(=O)n(C)c(=O)n3C)cc1	1.09	inactive
NC(=O)C1=C[C@@H](c2ccc3c(c2)OCO3)C[C@@H](OCCCCO)O1	0.58	inactive
O=C(NCC1CC1)c1onc(CSc2ccccc2)c1C(=O)NCC1CC1	1.02	inactive
Cc1ccc(S(=O)(=O)N2CCN(C(=O)COC(=O)c3c(C)noc3C)CC2)c(C)c1	0.83	inactive
COc1ccc(CN2CC[C@H]3C=CC[C@@H](C(=O)N4CCOCC4)[C@H]3C2=O)cc1OC	0.78	inactive
Brc1ccc(-c2n(-c3ccccn3)c3ccccc3[n+]2-c2ccccn2)cc1	1.03	inactive
Cc1[nH]n(C)c(=O)c1N=Nc1ccc(S(C)(=O)=O)cc1	1.01	inactive
O=C(CC(c1ccccc1)c1cc(Cl)ccc1O)NCCN1CCOCC1 (stereo unspecified)	0.85	inactive
COC(=O)c1c(-c2ccsc2)oc2ccc(-c3cc(OC)c(OC)c(OC)c3)cc12	1.05	inactive
Cc1cccc(NC(=O)c2ccc([N+](=O)[O-])o2)c1	0.66	inactive
C=CC1C(OC2OC(CO)C(O)C(O)C2O)OC=C(C(=O)OC)C1CC1CC(=O)CC(CC(=O)CCc2ccc(O)cc2)O1 (stereo unspecified)	1.03	inactive
O=C(N/N=C/c1cccc2cccnc12)[C@H]1C[C@@H]1c1ccccc1	0.97	inactive
COCCn1c(SCC(=O)c2[nH]c(C)c(C(C)=O)c2C)nc2ccccc2c1=O	0.86	inactive
CC#CC[N+](C)(C)CCCCCC	1.26	inactive
O=C(NCc1ccccc1)C1=C[C@@H](c2ccccc2)C[C@@H](OCCCCO)O1	0.94	inactive
O=C(COc1ccc([N+](=O)[O-])cc1Cl)Nn1cnnc1	0.85	inactive
COc1ccc(/C=C/C(=O)Nc2ccc(C)cc2)cc1S(=O)(=O)N1CCOCC1	0.88	inactive
CC1(C)S[C@@H]2[C@H](NC(=O)COc3ccccc3)C(=O)N2C1C(=O)OCc1ccccc1 (stereo partly specified)	0.86	inactive
NC(=O)c1nnsc1-c1ccc(-c2snnc2C(N)=O)cc1	0.97	inactive
O=[N+]([O-])C(=c1ccc2c(c1)N1C3=C(CCCC3)CC3CCCCC31N=2)[N+](=O)[O-] (stereo unspecified)	1.07	inactive
Cc1ccc(-c2nc(SCC(=O)Nc3ccccc3OC(F)F)c3c(C)c(C(=O)O)sc3n2)cc1	0.92	inactive
